Source: PubChem BioAssay (EPA / NIEHS)
Results filed as inconclusive are left out. The source made the active and inactive calls. Rule for the calls, unless noted: active = hit-call score of the fitted dose curve at least 0.9, where 1 is the maximum; inconclusive = response in the unintended direction; inactive = score below 0.9.

Legend:
[1] = ATG_M_32_TRANS: Attagene TRANS-FACTORIAL HepG2 Assay for M32 Transcription Factor (Internal Marker) (AID 2282984); conditions: HepG2 Attagene TRANS M32 internal marker reporter
Outline: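 Read-out: fluorescent reporter cDNA fragments resolved by capillary electrophoresis after RT-PCR of total RNA. Transfected HepG2 cells were exposed to chemical for 24 h. Activity scored in the positive direction relative to DMSO.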

[2] = ATG_M_61_TRANS: Attagene TRANS-FACTORIAL HepG2 Assay for M61 Transcription Factor (Internal Marker) (AID 2282988; active = hit-call score of the fitted dose curve at least 0.9, where 1 is the maximum; inactive = score below 0.9); conditions: HepG2 Attagene TRANS M61 internal marker reporter
Outline: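 Background-control reporter transcript, measured after 24 h chemical exposure of transiently transfected HepG2 cells carrying multiple GAL4-UAS reporter units. Read-out by RT-PCR with 6-FAM primer extension and capillary electrophoresis, gain of signal versus DMSO.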

[3] = ATG_TGFb_CIS: Attagene CIS-FACTORIAL HepG2 Assay for human Transforming Growth Factor (TGF) (AID 2282967; active = hit-call score of the fitted dose curve at least 0.9, where 1 is the maximum; inactive = score below 0.9); conditions: HepG2 Attagene CIS TGFb reporter, mRNA transcription; actives raise or lower the signal
Outline: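 HepG2 cells transiently transfected with cis-promoter-driven multiplexed reporter units; 24 h compound exposure. Reporter mRNA measured by RT-PCR, 6-FAM labeling, HpaI digestion and capillary electrophoresis; bidirectional fit versus DMSO baseline.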

[4] = ATG_VDRE_CIS: Attagene CIS-FACTORIAL HepG2 Assay for human Vitamin D Receptor Element (VDRE) (AID 2282968; active = hit-call score of the fitted dose curve at least 0.9, where 1 is the maximum; inactive = score below 0.9); conditions: HepG2 VDRE cis-reporter transcription, actives raise or lower the signal
Outline: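 Transient MRTU transfection of HepG2, 24 h compound exposure. Readout: reporter transcripts via RT-PCR and capillary electrophoresis, fluorescence. Bidirectional fit vs DMSO.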

[5] = target: X-box-binding protein 1 (Homo sapiens) (UniProt P17861); experiment: ATG_Xbp1_CIS: Attagene CIS-FACTORIAL HepG2 Assay for human X-box Binding Protein 1 (XBP1) (AID 2282972; active = hit-call score of the fitted dose curve at least 0.9, where 1 is the maximum; inactive = score below 0.9); conditions: HepG2 XBP1 cis-element reporter, Attagene multiplex; actives raise or lower the signal
Outline: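 Human hepatoma HepG2, cis-element reporter system, 24 h treatment; mRNA quantified by RT-PCR/CE fluorescence; fit relative to DMSO.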

[6] = ATG_M_19_TRANS: Attagene TRANS-FACTORIAL HepG2 Assay for M19 Transcription Factor (Internal Marker) (AID 2282974); conditions: HepG2 Attagene TRANS-FACTORIAL M19 internal marker reporter
Outline: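 Measured here: internal-marker reporter transcript from HepG2 cells transfected with MRTUs, harvested at 24 h. cDNA PCR products were 6-FAM labelled by primer extension, cut with HpaI for 2 h at 37 C, and resolved by CE.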

[7] = target: Oxysterols receptor LXR-alpha (Homo sapiens) (UniProt Q13133); experiment: ATG_LXRa_TRANS: Attagene TRANS-FACTORIAL HepG2 Assay for human Liver X Receptor alpha (LXRa) (AID 2282980); conditions: HepG2 Attagene TRANS reporter, LXRa transactivation
Chain of Oxysterols receptor LXR-alpha (Homo sapiens) (Q13133 whole entry, looked up, the tested form may be a part): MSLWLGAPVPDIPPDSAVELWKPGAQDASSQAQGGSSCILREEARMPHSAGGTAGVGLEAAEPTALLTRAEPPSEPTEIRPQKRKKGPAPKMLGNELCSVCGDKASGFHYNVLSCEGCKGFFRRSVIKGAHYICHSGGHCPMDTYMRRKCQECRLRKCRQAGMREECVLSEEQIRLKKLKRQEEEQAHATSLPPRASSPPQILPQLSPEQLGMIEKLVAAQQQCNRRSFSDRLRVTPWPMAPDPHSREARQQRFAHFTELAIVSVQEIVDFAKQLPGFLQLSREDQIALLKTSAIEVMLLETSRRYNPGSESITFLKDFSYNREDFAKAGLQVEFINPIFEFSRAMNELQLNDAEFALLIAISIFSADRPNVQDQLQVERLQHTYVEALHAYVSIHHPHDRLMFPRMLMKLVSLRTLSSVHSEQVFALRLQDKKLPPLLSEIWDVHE
Outline: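 In this multiplexed TRANS system, compounds act on HepG2 cells carrying GAL4-UAS reporter units and a receptor-GAL4 fusion for 24 h. Induced reporter RNA is amplified, fluorescently labelled and sized by capillary electrophoresis, with DMSO as baseline.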

[8] = target: Oxysterols receptor LXR-beta (Homo sapiens) (UniProt P55055); experiment: ATG_LXRb_TRANS: Attagene TRANS-FACTORIAL HepG2 Assay for human Liver X Receptor beta (LXRb) (AID 2282981); conditions: HepG2 Attagene TRANS GAL4-LXRb reporter, mRNA
Chain of Oxysterols receptor LXR-beta (Homo sapiens) (P55055 whole entry, looked up, the tested form may be a part): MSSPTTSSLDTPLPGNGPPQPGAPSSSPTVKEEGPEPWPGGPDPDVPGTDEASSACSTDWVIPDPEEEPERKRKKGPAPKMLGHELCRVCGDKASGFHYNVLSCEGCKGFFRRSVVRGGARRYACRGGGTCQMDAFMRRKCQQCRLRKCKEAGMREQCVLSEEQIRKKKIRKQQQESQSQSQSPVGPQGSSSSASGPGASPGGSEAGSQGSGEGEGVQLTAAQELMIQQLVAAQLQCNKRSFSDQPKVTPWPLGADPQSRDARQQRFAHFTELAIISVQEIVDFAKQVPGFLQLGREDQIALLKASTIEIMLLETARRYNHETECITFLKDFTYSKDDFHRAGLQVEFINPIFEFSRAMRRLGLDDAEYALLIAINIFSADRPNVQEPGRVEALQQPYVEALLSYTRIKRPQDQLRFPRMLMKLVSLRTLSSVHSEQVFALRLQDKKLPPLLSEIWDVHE
Outline: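 Readout: fluorescent reporter mRNA fragments resolved by capillary electrophoresis after RT-PCR. System: transiently transfected human HepG2, exogenous LXRb-Gal4 chimera driving GAL4-UAS reporter, 24 h dosing. Activity fitted upward against DMSO baseline.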

[9] = ATG_M_06_TRANS: Attagene TRANS-FACTORIAL HepG2 Assay for M06 Transcription Factor (Internal Marker) (AID 2282983); conditions: HepG2 Attagene TRANS M06 internal marker reporter
Outline: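 Multi-reporter-transfected HepG2, 24 h treatment; reporter transcripts quantified via RT-PCR, primer-extension labelling and CE. DMSO-normalized gain-of-signal fit.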

[10] = target: Nuclear receptor subfamily 4 group A member 2 (Homo sapiens) (UniProt P43354); experiment: ATG_NURR1_TRANS: Attagene TRANS-FACTORIAL HepG2 Assay for human Nuclear Receptor Related Protein 1 (NURR1) (AID 2282985); conditions: HepG2 Attagene TRANS reporter, mRNA readout
Chain of Nuclear receptor subfamily 4 group A member 2 (Homo sapiens) (P43354 whole entry, looked up, the tested form may be a part): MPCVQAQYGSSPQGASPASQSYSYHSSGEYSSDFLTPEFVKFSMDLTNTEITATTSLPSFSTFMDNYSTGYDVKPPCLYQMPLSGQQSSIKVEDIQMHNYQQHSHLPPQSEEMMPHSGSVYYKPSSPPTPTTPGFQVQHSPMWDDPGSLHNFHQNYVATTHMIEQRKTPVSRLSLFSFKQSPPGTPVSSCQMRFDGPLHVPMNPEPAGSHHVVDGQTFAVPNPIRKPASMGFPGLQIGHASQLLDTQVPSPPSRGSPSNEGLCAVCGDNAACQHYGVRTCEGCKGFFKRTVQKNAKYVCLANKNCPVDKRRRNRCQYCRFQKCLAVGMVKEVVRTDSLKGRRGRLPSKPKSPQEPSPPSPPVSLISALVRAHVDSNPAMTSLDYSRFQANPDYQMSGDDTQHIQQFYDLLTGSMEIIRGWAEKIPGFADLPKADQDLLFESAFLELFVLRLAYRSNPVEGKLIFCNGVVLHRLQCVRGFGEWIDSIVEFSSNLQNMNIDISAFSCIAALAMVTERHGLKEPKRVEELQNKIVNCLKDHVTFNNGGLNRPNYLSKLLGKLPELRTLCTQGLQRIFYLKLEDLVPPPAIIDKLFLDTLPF
Outline: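 Read-out: reporter mRNA induction by RT-PCR plus capillary electrophoresis with fluorescence detection, after 24 h dosing of transfected HepG2 cells. Exogenous NR-Gal4 chimera activity drives GAL4-UAS reporter; activity fitted upward versus DMSO.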

[11] = target: Transcriptional activator Myb (Homo sapiens) (UniProt P10242); experiment: ATG_Myb_CIS: Attagene CIS-FACTORIAL HepG2 Assay for human Myeloblastosis (Myb) Proto-Oncogene Transcription Factor (AID 2282986; active = hit-call score of the fitted dose curve at least 0.9, where 1 is the maximum; inactive = score below 0.9); conditions: HepG2 Attagene CIS-FACTORIAL Myb reporter transcription; actives raise or lower the signal
Chain of Transcriptional activator Myb (Homo sapiens) (P10242 whole entry, looked up): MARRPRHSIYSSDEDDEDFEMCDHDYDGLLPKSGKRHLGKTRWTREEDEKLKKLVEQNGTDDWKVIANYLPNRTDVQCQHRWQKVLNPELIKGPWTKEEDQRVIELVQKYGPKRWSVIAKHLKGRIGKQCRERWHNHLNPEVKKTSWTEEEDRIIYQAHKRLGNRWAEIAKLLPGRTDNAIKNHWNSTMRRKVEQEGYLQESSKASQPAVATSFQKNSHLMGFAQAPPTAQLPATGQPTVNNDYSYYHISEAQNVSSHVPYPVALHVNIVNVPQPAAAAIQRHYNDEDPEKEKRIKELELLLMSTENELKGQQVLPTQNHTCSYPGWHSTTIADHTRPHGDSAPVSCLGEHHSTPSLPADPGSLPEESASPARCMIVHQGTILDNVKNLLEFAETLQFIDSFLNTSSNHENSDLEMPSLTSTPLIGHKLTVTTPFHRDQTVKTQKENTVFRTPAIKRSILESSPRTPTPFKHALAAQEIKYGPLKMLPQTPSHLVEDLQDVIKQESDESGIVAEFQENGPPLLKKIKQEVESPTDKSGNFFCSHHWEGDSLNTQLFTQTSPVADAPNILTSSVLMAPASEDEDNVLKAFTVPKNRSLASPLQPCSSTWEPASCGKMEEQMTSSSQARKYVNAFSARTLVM
Outline: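 Fluorescence signals from capillary electrophoresis of RT-PCR-amplified reporter cDNA give the read-out. Cells: HepG2 transfected with multiple cis-regulated reporter units. Exposure lasts 24 hours; DMSO defines baseline for gain or loss of signal.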

[12] = target: Nuclear respiratory factor 1 (Homo sapiens) (UniProt Q16656); experiment: ATG_NRF1_CIS: Attagene CIS-FACTORIAL HepG2 Assay for human Nuclear Respiratory Factor 1 (NRF1) Orphan Gene (AID 2282987; active = hit-call score of the fitted dose curve at least 0.9, where 1 is the maximum; inactive = score below 0.9); conditions: HepG2 NRF1 cis-element reporter, Attagene multiplex; actives raise or lower the signal
Chain of Nuclear respiratory factor 1 (Homo sapiens) (Q16656 whole entry, looked up): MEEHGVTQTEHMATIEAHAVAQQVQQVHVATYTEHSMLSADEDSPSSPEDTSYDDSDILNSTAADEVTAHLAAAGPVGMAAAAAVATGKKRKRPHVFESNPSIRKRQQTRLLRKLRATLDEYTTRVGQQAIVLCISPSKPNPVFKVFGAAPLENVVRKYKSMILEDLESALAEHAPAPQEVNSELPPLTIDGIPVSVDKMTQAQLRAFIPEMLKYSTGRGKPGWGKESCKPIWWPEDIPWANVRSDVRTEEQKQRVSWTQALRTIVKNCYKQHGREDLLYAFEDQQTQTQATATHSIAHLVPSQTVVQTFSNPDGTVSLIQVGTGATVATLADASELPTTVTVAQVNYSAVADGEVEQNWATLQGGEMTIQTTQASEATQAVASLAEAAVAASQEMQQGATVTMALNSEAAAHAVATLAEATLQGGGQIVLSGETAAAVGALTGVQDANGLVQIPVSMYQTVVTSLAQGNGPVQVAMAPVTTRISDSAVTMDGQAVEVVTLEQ
Outline: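 Transcriptional reporter readout, one component of a 52-endpoint multiplexed HepG2 panel. Exposure 24 h; mRNA detected via RT-PCR and fluorescent capillary electrophoresis; fitting in both directions against DMSO.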

[13] = target: Nuclear receptor subfamily 1 group I member 3 (Homo sapiens) (UniProt Q14994); experiment: ATG_CAR_TRANS: Attagene TRANS-FACTORIAL HepG2 Assay for human Constitutive Androstane Receptor (CAR) (AID 2282969); conditions: HepG2 Attagene TRANS-FACTORIAL CAR reporter;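 note: activators raise reporter mRNA above DMSO so AC50 marks induction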
Outline: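 Transiently transfected HepG2, multiplex TRANS reporters (CAR-Gal4 chimera driving GAL4-UAS reporter). 24 h dosing. Readout: reporter transcript by RT-PCR + capillary electrophoresis, fluorescence intensity; positive direction vs DMSO.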

[14] = ATG_Hpa5_TRANS: Attagene TRANS-FACTORIAL HepG2 Assay for human GAL4-Hpa5 Hepatocyte Transcription Factor Basal Promoter (AID 2282975); conditions: HepG2 Attagene GAL4-Hpa5 transcription reporter;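 note: hits are increases in reporter mRNA over DMSO baseline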
Outline: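 Gain-of-signal versus DMSO is fitted for reporter mRNA quantified by RT-PCR and capillary electrophoresis after 24 h exposure. This endpoint is an internal background marker in transiently transfected HepG2 cells carrying GAL4-UAS reporter units.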

[15] = target: Bile acid receptor (Homo sapiens) (UniProt Q96RI1); experiment: ATG_FXR_TRANS: Attagene TRANS-FACTORIAL HepG2 Assay for Farnesoid X Receptor (FXR) (AID 2282979); conditions: HepG2 Attagene TRANS FXR-GAL4 reporter transcription;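 note: hits raise reporter mRNA above DMSO so AC50 marks FXR activation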
Chain of Bile acid receptor (Homo sapiens) (Q96RI1 whole entry, looked up, the tested form may be a part): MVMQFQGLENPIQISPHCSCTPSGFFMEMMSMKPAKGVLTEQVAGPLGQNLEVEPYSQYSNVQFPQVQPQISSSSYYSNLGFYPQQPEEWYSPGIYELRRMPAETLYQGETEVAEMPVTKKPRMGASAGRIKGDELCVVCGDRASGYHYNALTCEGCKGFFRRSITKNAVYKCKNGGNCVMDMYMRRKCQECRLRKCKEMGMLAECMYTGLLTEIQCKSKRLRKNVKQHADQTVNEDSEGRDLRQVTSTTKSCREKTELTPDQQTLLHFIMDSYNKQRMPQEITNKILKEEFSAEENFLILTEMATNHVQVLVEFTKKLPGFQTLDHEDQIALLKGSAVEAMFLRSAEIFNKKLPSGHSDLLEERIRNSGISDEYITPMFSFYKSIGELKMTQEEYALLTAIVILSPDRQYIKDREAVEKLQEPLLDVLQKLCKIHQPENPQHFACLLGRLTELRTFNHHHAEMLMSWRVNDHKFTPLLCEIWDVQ
Outline: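 After 24 h chemical treatment of transfected HepG2 cells, GAL4-UAS reporter transcripts driven by an exogenous FXR-GAL4 fusion were measured by RT-PCR and capillary electrophoresis. Increases over DMSO were fitted.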

[16] = target: Hepatocyte nuclear factor 4-alpha (Homo sapiens) (UniProt P41235); experiment: ATG_HNF4a_TRANS: Attagene TRANS-FACTORIAL HepG2 Assay for human Hepatocyte Nuclear Factor 4 alpha (HNF4a) (AID 2282982); conditions: HepG2 HNF4a transactivation reporter, mRNA readout
Chain of Hepatocyte nuclear factor 4-alpha (Homo sapiens) (P41235 whole entry, looked up): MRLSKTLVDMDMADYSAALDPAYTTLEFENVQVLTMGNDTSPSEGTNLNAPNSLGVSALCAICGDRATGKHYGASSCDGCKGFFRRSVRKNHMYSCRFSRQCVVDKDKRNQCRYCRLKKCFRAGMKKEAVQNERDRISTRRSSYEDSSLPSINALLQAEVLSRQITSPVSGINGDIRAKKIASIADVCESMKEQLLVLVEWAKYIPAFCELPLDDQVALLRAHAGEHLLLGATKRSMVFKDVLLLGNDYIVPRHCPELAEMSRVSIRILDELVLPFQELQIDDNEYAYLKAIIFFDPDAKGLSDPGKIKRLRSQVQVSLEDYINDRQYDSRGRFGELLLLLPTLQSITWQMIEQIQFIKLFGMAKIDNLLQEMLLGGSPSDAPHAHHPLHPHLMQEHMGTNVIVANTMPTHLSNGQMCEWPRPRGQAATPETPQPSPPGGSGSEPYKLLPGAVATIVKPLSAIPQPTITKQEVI
Outline: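 Transient MRTU transfection of HepG2, 24 h dosing. Readout: reporter mRNA via RT-PCR + capillary electrophoresis, fluorescence; activity fit upward relative to DMSO control.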

[17] = ATG_GAL4_TRANS: Attagene TRANS-FACTORIAL HepG2 Assay for GAL4 (Internal Marker) (AID 2282976); conditions: HepG2 Attagene TRANS GAL4 internal marker reporter
Outline: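 Liver HepG2 line bearing multiplexed GAL4-UAS reporter constructs; 24 h chemical treatment. Transcripts were quantified as fluorescent fragments on capillary electrophoresis after RT-PCR and HpaI cut, with activity fitted upward from DMSO.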

[18] = target: Glucocorticoid receptor (Homo sapiens) (UniProt P04150); experiment: ATG_GR_TRANS: Attagene TRANS-FACTORIAL HepG2 Assay for human Glucocorticoid Receptor (GR) (AID 2282978); conditions: HepG2 Attagene TRANS GR reporter, mRNA transcription;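 note: activators score as hits since higher reporter transcript over DMSO is fitted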
Chain of Glucocorticoid receptor (Homo sapiens) (P04150 whole entry, looked up, the tested form may be a part): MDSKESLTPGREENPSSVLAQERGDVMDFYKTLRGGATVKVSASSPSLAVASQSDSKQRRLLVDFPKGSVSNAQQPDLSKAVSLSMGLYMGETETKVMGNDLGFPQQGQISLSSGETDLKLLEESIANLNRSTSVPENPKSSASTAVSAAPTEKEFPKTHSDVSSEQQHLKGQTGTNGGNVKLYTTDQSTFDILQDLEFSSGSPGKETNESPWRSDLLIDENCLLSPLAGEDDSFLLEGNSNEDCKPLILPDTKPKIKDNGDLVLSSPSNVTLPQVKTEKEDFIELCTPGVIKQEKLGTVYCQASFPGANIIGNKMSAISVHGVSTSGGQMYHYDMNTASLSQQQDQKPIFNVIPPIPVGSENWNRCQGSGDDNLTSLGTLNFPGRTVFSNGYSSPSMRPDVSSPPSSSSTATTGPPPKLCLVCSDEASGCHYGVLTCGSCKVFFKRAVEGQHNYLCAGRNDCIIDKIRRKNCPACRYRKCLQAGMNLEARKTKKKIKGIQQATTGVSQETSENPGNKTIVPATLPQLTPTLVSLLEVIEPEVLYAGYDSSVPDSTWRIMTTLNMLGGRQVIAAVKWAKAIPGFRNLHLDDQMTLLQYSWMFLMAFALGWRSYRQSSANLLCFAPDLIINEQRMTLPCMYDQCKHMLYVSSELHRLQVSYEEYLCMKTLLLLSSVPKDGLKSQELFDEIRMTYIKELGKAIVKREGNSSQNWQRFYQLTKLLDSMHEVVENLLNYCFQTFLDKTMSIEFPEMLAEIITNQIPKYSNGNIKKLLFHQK
Outline: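 Measurement of GAL4-UAS-driven reporter mRNA in human HepG2 liver cells 24 h post-dosing, using RT-PCR with fluorescent labelling and capillary electrophoresis; the transfected constructs report exogenous NR-GAL4 chimera activity, fitted upward against DMSO.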

[19] = target: Estrogen receptor (Homo sapiens) (UniProt P03372); experiment: ATG_ERa_TRANS: Attagene TRANS-FACTORIAL HepG2 Assay for human Estrogen Receptor alpha (ERa) (AID 2282970); conditions: HepG2 Attagene TRANS ERa GAL4 reporter, mRNA
Chain of Estrogen receptor (Homo sapiens) (P03372 whole entry, looked up, the tested form may be a part): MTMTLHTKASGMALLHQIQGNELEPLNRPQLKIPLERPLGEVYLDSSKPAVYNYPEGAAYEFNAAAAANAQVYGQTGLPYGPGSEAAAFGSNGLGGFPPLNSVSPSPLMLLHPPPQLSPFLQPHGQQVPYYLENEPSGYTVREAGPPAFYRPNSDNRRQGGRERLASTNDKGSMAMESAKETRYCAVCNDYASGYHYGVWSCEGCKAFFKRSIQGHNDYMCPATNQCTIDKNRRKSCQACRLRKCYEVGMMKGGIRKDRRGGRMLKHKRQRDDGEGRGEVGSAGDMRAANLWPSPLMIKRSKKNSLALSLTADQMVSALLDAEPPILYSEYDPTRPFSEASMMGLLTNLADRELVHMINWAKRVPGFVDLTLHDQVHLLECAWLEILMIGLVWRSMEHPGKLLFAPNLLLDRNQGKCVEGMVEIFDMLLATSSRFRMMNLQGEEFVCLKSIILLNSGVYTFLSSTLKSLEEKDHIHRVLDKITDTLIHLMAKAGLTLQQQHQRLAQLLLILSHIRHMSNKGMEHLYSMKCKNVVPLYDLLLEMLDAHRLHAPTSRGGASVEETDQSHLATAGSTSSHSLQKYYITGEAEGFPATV
Outline: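 Signal derives from fluorescence of labelled reporter PCR fragments separated by capillary electrophoresis. HepG2 cells transiently carrying multiple GAL4-UAS reporter units were treated 24 hours, and induction above DMSO baseline was fitted as activity.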

[20] = target: Estrogen-related receptor gamma (Homo sapiens) (UniProt P62508); experiment: ATG_ERRg_TRANS: Attagene TRANS-FACTORIAL HepG2 Assay for human Estrogen-Related Receptor gamma (ERRg) (AID 2282977); conditions: HepG2 Attagene TRANS reporter, ERRg transactivation;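 note: hits increase reporter signal over DMSO so potencies reflect activators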
Outline: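 Exogenous NR-Gal4 chimera activity was assessed in HepG2 cells bearing transfected GAL4-UAS reporters. After 24 h dosing, total RNA underwent RT-PCR, fluorescent primer extension and HpaI digestion before capillary electrophoresis, with gain of signal scored against DMSO.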

Measured: AC50

COC(=O)c1cccc(C)c1S(=O)(=O)NC(=O)Nc1nc(OCC(F)(F)F)nc(N(C)C)n1
inactive: [1]

CC(C)CCCCCCc1ccc(O)cc1
inactive: [2]

COC(=O)c1ccccc1C(=O)O
inactive: [3] | [4] | [5] | [6] | [7] | [8] | [9] | [10] | [11] | [12]

CCCCOCCOCCOCc1cc2c(cc1CCC)OCO2
inactive: [3] | [13] | [5] | [14] | [15] | [16] | [9] | [10] | [11] | [12]

CCCCC(CC)COC(=O)c1ccccc1C(=O)O (configuration not stated)
inactive: [3] | [4] | [13] | [5] | [6] | [14] | [17] | [18] | [7] | [8] | [9] | [11] | [12]

O=C(Nc1ccc([N+](=O)[O-])cc1Cl)c1cc(Cl)ccc1O
active: [5] 493 nM
inactive: [3] | [6] | [7] | [8] | [16] | [11] | [12]

CCN(CC)C(=O)c1cccc(C)c1
inactive: [3] | [4] | [19] | [5] | [6] | [14] | [17] | [20] | [18] | [15] | [7] | [8] | [16] | [9] | [11] | [12]

CCOC(=O)COc1cc(-n2ncc(C(F)(F)F)c(C)c2=O)c(F)cc1Cl
inactive: [3] | [4] | [19] | [5] | [6] | [14] | [7] | [8] | [9] | [11] | [12]

COC(=O)c1c(Cl)nn(C)c1S(=O)(=O)NC(=O)Nc1nc(OC)cc(OC)n1
inactive: [3] | [4] | [19] | [5] | [14] | [20] | [18] | [15] | [7] | [8] | [16] | [9] | [11] | [12]

CCCCCCC(C)OC(=O)COc1nc(F)c(Cl)c(N)c1Cl (configuration not stated)
inactive: [3] | [4] | [5] | [16] | [9] | [10] | [11] | [12]
